LmPK inh = blocks Leishmania mexicana pyruvate kinase activity; Potency, µM (series often up to 57.5 µM), most hits filed as inhibitors; purified LmPK, Kinase-Glo ATP luminescence, 1 h; 290,000 tested, 0.37% active
Target sequence (Q27686 whole entry, looked up): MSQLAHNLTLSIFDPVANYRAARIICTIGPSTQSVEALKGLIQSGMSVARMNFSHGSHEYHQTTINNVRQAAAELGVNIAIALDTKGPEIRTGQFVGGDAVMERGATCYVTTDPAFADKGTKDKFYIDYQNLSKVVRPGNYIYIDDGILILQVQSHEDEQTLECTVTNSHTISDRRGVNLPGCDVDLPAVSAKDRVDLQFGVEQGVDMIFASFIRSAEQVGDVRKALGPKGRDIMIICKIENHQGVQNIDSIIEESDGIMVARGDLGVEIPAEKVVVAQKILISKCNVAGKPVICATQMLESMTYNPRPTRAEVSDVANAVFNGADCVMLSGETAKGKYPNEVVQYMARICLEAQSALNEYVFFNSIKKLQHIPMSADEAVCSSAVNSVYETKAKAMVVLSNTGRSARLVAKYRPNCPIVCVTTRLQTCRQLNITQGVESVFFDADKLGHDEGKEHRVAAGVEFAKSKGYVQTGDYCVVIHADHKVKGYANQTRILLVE
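Purified LmPK (0.1 nM) with 0.5 mM PEP and 0.1 mM ADP in imidazole buffer pH 7.2 with MgCl2/KCl, 1 h at room temperature. ATP formed was read by luciferase luminescence and normalized to no-enzyme and uninhibited controls.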
Tb PYK inh = T. brucei pyruvate kinase inhibition. TbPYK enzyme, Kinase-Glo Plus ATP luminescence, 45 min. 410,000 tested, 0.12% active. AID 624173. Potency, µM (highest dose often 76.8 µM), most hits filed as inhibitors. Q57TT1; further: nearly all actives have a fitted effect of over 50% in size
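Assay buffer: 50 mM TEA pH 7.2, 100 mM KCl, 10 mM MgCl2, 0.05% BSA, 0.01% Tween-20. Pyruvate kinase from T. brucei plus substrate met compound, then ADP (130 uM final). Luminescence was read post 45 min RT.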
Giardia FBPA inh-1 = inhibitors of Giardia lamblia fructose-1,6-bisphosphate aldolase. A8B2U2. purified Giardia FBPA. Potency, µM (top dose mostly 59.6 µM), most hits filed as inhibitors. 290,000 tested, 0.71% active; further: nearly all actives have a fitted effect of over 55% in size
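Giardia FBPA (40 nM reagent) was preincubated 10 min at RT with compound (up to 57.5 uM final), then substrate plus GAPDH/TPI/NAD/arsenate coupling system with diaphorase/resazurin was added; resorufin fluorescence (525/598 nm) was read after 20 min.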
RE007 growth inh = less growth of the S. pombe RE007 Vpr strain. S. pombe RE007 Vpr strain, BacTiter-Glo ATP luminescence, 24 h. AID 651644. Potency, µM (titrated, usually from 92.2 µM), hits mostly inhibitors. 360,000 tested, 0.21% active; active means well fitted falling curve with a large enough effect; inconclusive means small, poorly fitted or top-dose-only effect; inactive means no such curve, though single readings can be large or run the other way; further: nearly all actives have a fitted effect of over 50% in size
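Fission yeast strain RE007, carrying one chromosomally integrated HIV-1 vpr copy, was seeded at OD 0.01 in PMG+AL medium with 23 nL pinned compound. After 24 h at 30 °C and 99% humidity, viability was read by BacTiter-Glo luminescence.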
Giardia growth = blocks growth of Giardia lamblia trophozoites; shares compounds with Giardia FBPA inh-1; Potency, µM (series often up to 57.5 µM), hits mostly inhibitors; Giardia lamblia trophozoite growth inhibition; AID 2785; 1,500 tested, 5% active;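 further: trophozoites exposed to compound for 48 h at 37 °C; nearly all actives have a fitted effect of over 70% in size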
Mammalian tox = counter-screen for Giardia aldolase inhibitors: mammalian cell toxicity. mammalian cell viability counter-screen, qHTS. 1,500 tested, 4% active. shares compounds with Giardia FBPA inh-1. AID 2786. Potency, µM (series often up to 57.5 µM), actives largely listed as inhibitors;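 further: Chinese hamster ovary cells used as mammalian cytotoxicity surrogate; viability measured as cellular ATP by luminescence; compound exposure lasted 48 h before reading; nearly all actives have a fitted effect of over 60% in size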
Giardia FBPA inh-2 = confirmation of Giardia fructose-bisphosphate aldolase inhibitors. shares compounds with Giardia FBPA inh-1. purified Giardia aldolase enzyme activity, qHTS. AID 2787. 1,500 tested, 5% active. Potency, µM (highest dose often 57.5 µM), hits mostly inhibitors; further: nearly all actives have a fitted effect of over 45% in size
Rabbit FBPA inh = rabbit FBP aldolase inhibition by Giardia aldolase hits; AID 2794; Potency, µM (doses to about 57.5 µM), hits mostly inhibitors; Rabbit muscle FBPA enzyme inhibition, selectivity counter-screen; shares compounds with Giardia FBPA inh-1; 1,500 tested, 4% active; further: nearly all actives have a fitted effect of over 60% in size
GAPDH counter = counter-screen for Giardia aldolase inhibitors: GAPDH coupling enzyme. 1,500 tested, 6% active. AID 2795. shares compounds with Giardia FBPA inh-1. GAPDH coupling enzyme counterscreen, biochemical, qHTS. Potency, µM (doses to about 57.5 µM), most hits filed as inhibitors; further: nearly all actives have a fitted effect of over 55% in size
Numbers stand for hits; - = inactive; ? = inconclusive; . = not tested or not shown; ! = repeats disagree; [ ] = dose if it differs, or a comment. Shown are actives, neighbours in structure and some others; about 0.95% of the full set was active somewhere. Unless noted, the call rests on the fitted dose curve; in most records, active means well fitted curve in the direction sought with a large enough effect; inconclusive means small, poorly fitted or top-dose-only effect, or another doubt; inactive means no such curve, though single readings can be large; an effect the other way counts as inactive or inconclusive.

SMILES	LmPK inh	Tb PYK inh	Giardia FBPA inh-1	RE007 growth inh	Giardia growth	Mammalian tox	Giardia FBPA inh-2	Rabbit FBPA inh	GAPDH counter
CC(/C=N/NC(=O)c1ccccn1)=C\c1ccco1	25µM	-	20µM	-	?	25µM	?	-	?
CCOC(=O)C(=Cc1ccc(N(C)C)cc1)C(=O)c1ccccc1	.	-	.	-	.	.	.	.	.
COc1cccc(/C=N/n2c(-c3cc(C)[nH]n3)n[nH]c2=S)c1O	-	?	5.61µM	-	?	-	-	?	-
COc1ccc(OC)c(S(=O)(=O)NCc2ccc3c(c2)CCN3C(=O)c2cccc(C)c2)c1	.	-	.	.	.	.	.	.	.
ClC[C@H]1CO1 (tested in a mixture with another compound)	.	-	.	.	.	.	.	.	.
Clc1ccccc1Nc1ncnc2c1nc1n2CCCCC1	.	-	.	.	.	.	.	.	.
Cc1cc(NC(=O)CN(C)CCOc2ccccc2)ccc1Br	-	-	15.8µM	-	?	-	-	-	-
C[C@]12CC[C@@H]3c4ccc(OC(=O)N(CCCl)CCCl)cc4CC[C@@H]3[C@H]1CC[C@@H]2OP(=O)(O)O	.	-	.	.	.	.	.	.	.
COc1ccc(N2CC(C(=O)Nc3ccc(NC(C)=O)cc3)CC2=O)cc1 (stereo not given)	.	-	.	.	.	.	.	.	.
CCOC(=O)Cc1csc(NS(=O)(=O)c2ccc(NC(C)=O)cc2)n1	-	-	14.1µM	-	-	-	-	-	-
O=C(/C=C/c1ccccc1Cl)Nc1cccc(O)c1	-[11.5 µM]	-	-	-	.	.	.	.	.
COc1ccc(CCNc2nc(SCc3ccc(F)cc3)nc3ccccc23)cc1OC	.	-	.	.	.	.	.	.	.
COc1ccc(C(=O)NC(=S)Nc2cccnc2)cc1Cl	-	-	10µM	-	-[10.4 µM]	-	-	-	-
S=c1[nH]c2cc(Cl)c3cccnc3c2o1	-	?	3.55µM	-	-	-	?	?	?
O=C(N/N=C/c1ccccn1)c1ccco1	-	-	20µM	-	-	-	-	-	-
O=[N+]([O-])c1ccc(COc2cccc(CNc3ccc(F)cc3)c2)cc1	-	-	-	-	.	.	.	.	.
COc1cc2c(cc1OC)C(c1ccc(-c3cc(Cl)ccc3Cl)o1)=NCC2	-	-	-	-	.	.	.	.	.
COc1ccc(CN2CCN(CCCCOc3ccc(Cl)cc3)CC2)c(OC)c1OC	-	-	17.7µM	-	-	-	-	-	-
CCOc1ccc(/C=N/Nc2nc(=O)[nH]nc2C)cc1OC	-	-	20µM	-	?	-	-	-	-
O=C(COC(=O)c1cccs1)c1ccc2ccccc2c1	-	-	-	?	.	.	.	.	.
Cc1ccc(CNc2ncnc3onc(C)c23)cc1	.	-	.	.	.	.	.	.	.
N#Cc1c(C#N)c(O)c2ccccc2c1O	-	?	19.9µM	-	?	-	?	?	?
CN(C)S(=O)(=O)c1ccc2[nH]cc(/C=C/c3nc4ccccc4c(=O)n3-c3ccccc3)c2c1	-	-	-	-	.	.	.	.	.
CNc1n[nH]c(=S)s1	-	?	17.7µM	-	-	-	-	-	-
CN(C)CC(=O)Nc1cc(C(F)(F)F)ccc1Cl	-	-	-	-	.	.	.	.	.
SMILES	LmPK inh	Tb PYK inh	Giardia FBPA inh-1	RE007 growth inh	Giardia growth	Mammalian tox	Giardia FBPA inh-2	Rabbit FBPA inh	GAPDH counter
Cc1ccc2[nH]c(-c3ccc(F)cc3F)cc(=O)c2c1	.	.	-	.	.	.	.	.	.
CO/N=C(/C(=O)N[C@@H]1C(=O)N2C(C(=O)O)=CCS[C@H]12)c1cnc(N)s1	-	.	15.8µM	.	-	-	-	-	-
Oc1ccccc1N=Cc1c(O)ccc2ccccc12	-	-	?	-	-	-	0.33µM	?	-
CCN(c1cccc(C)c1)S(=O)(=O)c1nnc(NC(=O)C2CCCCC2)s1	.	-	.	.	.	.	.	.	.
CC(C)(C)c1cc(C(=O)N/N=C/c2ccccn2)n[nH]1	-	-	16µM	-	?	-	-	-	-
S=c1[nH]nc(-c2ccccn2)n1/N=C/c1c(Cl)cccc1Cl	-	-	6.29µM	-	-	-	-	-	-
O=C(O)CN(CCN(CC(=O)O)CC(=O)O)CCN(CC(=O)O)CC(=O)O	.	-	7.9µM!	.	?	-	?	-	-
CC(CN1CCOCC1)C(Cc1ccccc1)(Cc1ccccc1)C(=O)N1CCCC1 (stereo not given)	.	-	.	.	.	.	.	.	.
Cc1nn(-c2ccccc2)c2c1N(CCCC(=O)NCc1ccc(N(C)C)cc1)C(=O)CS2	.	-	.	.	.	.	.	.	.
CCCCc1cc2c(=O)c(C(=O)OC)c[nH]c2cc1OCc1ccccc1	.	-	.	.	.	.	.	.	.
Cc1ccc(NC(=O)CN2CCC(NC(=O)c3ccccc3F)CC2)cc1C	-	-	17.8µM	-	?	-	-	-	-
CC(C)C[C@H](NC(=O)c1nc[nH]c1C(=O)NCCCCCNC(=O)OC(C)(C)C)C(=O)OC(C)(C)C	-	-	17.7µM	-	-	-	-	-	-
CCOc1cc(/C=N/Nc2nc(=O)[nH]nc2C)ccc1O	-	-	?	-	.	.	.	.	.
CCCN(CCC)C(=O)C(CCC(=O)OCCCN1CCN(CCOC(=O)Cc2c(C)n(C(=O)c3ccc(Cl)cc3)c3ccc(OC)cc23)CC1)NC(=O)c1ccccc1 (stereo not given)	.	-	.	.	.	.	.	.	.
C[N+]1=C(/C=C/Nc2ccccc2Cl)C(C)(C)c2ccccc21	-	-	-	-	.	.	.	.	.
Cc1cc(C)c(NC(=O)C2CCN(c3nn4c(=O)cc(C)nc4s3)CC2)c(C)c1	.	-	.	.	.	.	.	.	.
CCCCN1CCc2[nH]c(=S)[nH]c(=O)c2C1	-	-	16µM	-	?	-	-	-	-
Oc1cccc2nc3ccccc3nc12	-	-	17.7µM	?	-[10.4 µM]	-	?	-	?
O=C(/C(=C(\O)c1ccccc1)c1nc2ccccc2[nH]1)c1ccccc1	-	-	-	-	.	.	.	.	.
Cc1nn(CCCC(=O)Nc2ccccc2C(F)(F)F)c(=O)c2c1sc1ccccc12	.	-	.	.	.	.	.	.	.
CC1=NN(C(N)=S)C(=O)C1N=Nc1ccccc1C(=O)O (stereo not given)	-	-	14µM	-	-[10.4 µM]	-	-	-	-
c1ccc(-c2nn[nH]n2)nc1	-	-	7.9µM	-	-	-	-	-	-

Screening data as filed in PubChem BioAssay.
